This assay has as its target Glucose transporter (Leishmania mexicana) (UniProt O61059). Nature of the assay: ST_JUDE_LEISH: Cytotoxicity at 2uM final concentration against transgenic Leishmania Mexicana promastigotes LmGT2 that are glucose transport deficient and complemented with the L. Mexicana glucose transporter 2. Activity is measured by DNA content using SYBR green in vitro. In kind it is functional.
Consider `Oc1ccc(Nc2ccnc3cc(Cl)ccc23)cc1`, for which the inhibition – broadly, the drop in the measured response relative to a control, in per cent – turned out to be 4.27%.

For `O=C(NCc1cccc2ccccc12)C(c1cc2ccccc2o1)N1CCN(C(c2ccccc2)c2ccccc2)CC1` (stereo not given), the inhibition is -2.97%.

For the compound `Cc1ccc(C)c(Cn2ccc3nc(N)nc(N)c32)c1`, the inhibition was -0.67%.

Consider `Cc1ccc(Nc2nc3cc(N(C)c4ccnc(Nc5cccc(CCS(C)(=O)=O)c5)n4)ccc3n2C)cc1`, for which the inhibition was determined as 3.82%.

For the compound `COc1ccc(Cc2c(C)nc3nc(N)nc(N)c3c2C)cc1`, the inhibition was found to be 34.5%.

For `OC(CNCc1ccccc1OCc1ccccc1)c1cc(Br)cs1` (stereo not given), the inhibition was found to be 3.82%.

Regarding `O=C(Nc1ccc(C(F)(F)F)cc1)Nc1ccccc1N1CCNCC1`, the inhibition was found to be 6.58%.

For `CN(Cc1ccccc1)C1CCN(c2cc(NC(=O)c3cccc(F)c3)ccn2)CC1`, the inhibition amounted to 6.54%.

As to `CC(C)CCNC(=N)c1ccc(OCCCCCOc2ccc(C(=N)NCCC(C)C)cc2)cc1`, the inhibition was 8.15%.

With `O=C(NC(c1ccccc1)c1ccccc1)C(c1cc2ccccc2o1)N1CCN(C(c2ccccc2)c2ccccc2)CC1` (stereo not given), the inhibition stood at 0.24%.

Take `CC1CN(c2cnn(C/C=C/c3ccc(NC(=O)c4ccc([N+](=O)[O-])cc4)cc3)c(=O)c2Cl)CC(C)N1` (stereo not given): the inhibition came to 0.18%.

As for `CC(=O)c1cccc(NC(=O)N2CCCN(CCCCCNC(=O)/C=C/c3ccc(Cl)c(Cl)c3)CC2)c1`, the inhibition is -0.6%.

In the case of `N#Cc1cccc(NC(=O)Nc2ccc(CC(=O)N3CCc4cc(Cl)c(N5CCN(C/C=C/c6ccccc6)CC5)cc43)cc2)c1`, the inhibition was determined as 2.7%.

As for `COc1ccc(NC(=O)C2CCN(CCCCCNC(=O)/C=C/c3ccc(Cl)c(Cl)c3)CC2)cc1`, the inhibition came to 2.85%.

Regarding `COc1ccc(C(F)(F)F)cc1N1CCN(CCCCNC(=O)c2ccc(NC(=O)c3ccc(Cl)cc3)cc2)CC1`, the inhibition was -0.38%.

On to `COc1ccc2nc(C)cc(N/N=C/c3ccccc3[N+](=O)[O-])c2c1`, for which the inhibition was -0.41%.

Take `O=C(/C=C/c1ccc(Cl)cc1)NCCCCCN1CCN(C(=O)C=Cc2ccc(Cl)c(Cl)c2)CC1`: the inhibition was -2.29%.

As for `Cc1cc(Nc2ccc(OCc3ccccc3Cl)cc2)c2cc(Cl)ccc2n1`, the inhibition amounted to 7.55%.

For `CCOc1ccc2c(N/N=C/c3cccc([N+](=O)[O-])c3)cc(C)nc2c1`, the inhibition came out at 4.14%.

`Nc1cccc(CNCc2cccc(-c3cccc(-c4nc5cc(C(F)(F)F)ccc5[nH]4)c3)c2)c1`: the inhibition is 1.43%.

For the compound `CO/C(=C\C=C\c1cc2cc(Cl)c(Cl)cc2[nH]1)C(=O)Nc1ccc(NCCN(C)C)nc1`, the inhibition was determined as 2.42%.

Take `Cc1nc(N)nc(N)c1-c1ccc(Br)cc1`: the inhibition amounted to 7.53%.

In the case of `OCC1CCN(Cc2ccc(-c3cccc(-c4nc5cc(C(F)(F)F)ccc5[nH]4)c3)cc2)CC1`, the inhibition amounted to 7.35%.

For the compound `Cc1cccc2nc(-c3cccc(-c4cccc(NC(=O)c5cnccc5C(F)(F)F)c4)c3)[nH]c12`, the inhibition was -3.32%.

For the compound `O=C(/C=C/c1ccc(Cl)c(Cl)c1)NC1CCN(Cc2ccc(O)cc2)CC1`, the inhibition is -3.54%.

Regarding `O=C(Nc1ccc2oc(-c3ccc(Br)cc3)nc2c1)c1ccc([N+](=O)[O-])o1`, the inhibition turned out to be 6.73%.

Regarding `O=S(=O)(c1c(Cl)cccc1Cl)N1CCCCC(c2ccc(C(F)(F)F)cc2)=N1`, the inhibition came out at 4.51%.

Regarding `NC1CCN(Cc2cccc(-c3ccc(-c4nc5ccccc5[nH]4)cc3)c2)C1` (stereo not given), the inhibition is 1.99%.

On to `CCNc1cc(C(=O)N[C@@H](Cc2ccco2)[C@H](O)CNC2CCCCC2)cc(N2CCCCS2(=O)=O)c1`, for which the inhibition stood at 2.15%.

As for `O=C(Nc1ccc(Cn2ncc(N3CCCNCC3)c(Cl)c2=O)cc1)Nc1ccc(C(F)(F)F)cc1`, the inhibition was -0.44%.

In the case of `Cc1[nH]c(C)c(-c2ccc(OCc3ccc(F)cc3)cc2)c(=O)c1Br`, the inhibition was -1.56%.

Regarding `COc1cc2ccccc2c(CNCCCCCCNCc2c(OC)c(OC)cc3ccccc23)c1OC`, the inhibition stood at 1.23%.

For the compound `CCn1cc(-c2cc(C(=O)Nc3ccc(OC)cc3C)c3ccccc3n2)c(C)n1`, the inhibition was 3.97%.

As to `COc1ccccc1NC(=O)CSc1nc2cccnc2n1-c1ccccc1OC`, the inhibition was 0.14%.

Regarding `CC1(CCc2ccccc2)N=C(N)N(Cc2ccccc2)C(=O)C1c1ccc(Cl)c(Cl)c1` (stereo not given), the inhibition worked out at 0.94%.

For `COc1cccc(-c2cc(C(=O)Nc3ccc4[nH]c(-c5ccccc5)nc4c3)[nH]n2)c1`, the inhibition was determined as 1.09%.

Take `CC(C)c1ncc(-c2ccncc2)c(C2CCC(CNC(=O)c3ccncc3)CC2)n1` (stereo not given): the inhibition worked out at 1.87%.

As for `Cc1cc(C)c2cc(CNCCCNc3nc4ccccc4[nH]3)[nH]c2c1`, the inhibition was 2.91%.

On to `Cc1cc(=O)c(-c2ccc(Oc3ccc(OC(F)(F)F)cc3)cc2)c(C)[nH]1`, for which the inhibition is -1.38%.

For the compound `CNS(=O)(=O)Cc1ccc(Nc2nccc(Nc3cccc4c3cnn4C(=O)Nc3ccccc3)n2)cc1`, the inhibition amounted to 3.72%.
